HIF-2a block: HIF-2a reporter inhibitors, primary screen, luminescence, 786-0 RCC cells; 786-0 RCC cells HIF-2a reporter, luciferase luminescence, overnight; inhibition, % at 18.8 µM; 360,000 tested, 0.72% active; AID 624352, 2012;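 active = inhibition of the luminescence signal of 40% or more relative to plate controls, in a single-dose primary screen at 18.75 µM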
TWEAK-Fn14 inh: inhibitors of TWEAK-Fn14 signaling, primary screen, luciferase reporter cells, uHTS; TWEAK-stimulated Fn14 reporter cells, luciferase luminescence, 8 h; inhibition, % at 10 µM; 360,000 tested, 2% active; AID 1159606, 2016; in the data active = inhibition above about 50%
Peg3 promoter: Peg3 promoter-driven luciferase inhibitors, primary screen, cell-based, HeLa, luciferase luminescence; HeLa PEG-Prom luciferase reporter, overnight; inhibition, % at 20 µM; 360,000 tested, 1.7% active; AID 588405, 2011;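 active = inhibition of at least 50% at 20 µM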
CF NFkB inh: inhibitors of PAF-induced NF-kB signaling, primary screen, cell-based, GFP fluorescence, uHTS | AID 588850, 2011 | inhibition, % at 5 µM | KKLEB NF-kB-GFP reporter, GFP fluorescence overnight | 360,000 tested, 0.86% active;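 active = at least 50% inhibition at 5 µM, scaled per plate between neutral and stimulator controls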;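 note: PAF is a Pseudomonas aeruginosa culture filtrate used as stimulus; plate controls were PAF-stimulated DMSO wells for no effect and unstimulated DMSO wells for full effect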
KKLEB cytotox: cytotoxicity in KKLEB CF airway cells, primary screen, cytotoxicity control for CF NF-kB inhibitor project, cell-based, uHTS, fluorescence assay plates | 360,000 tested, 0.36% active | KKLEB CF airway cells viability, ATPlite luminescence, overnight; active compounds read low; cells stimulated with P. aeruginosa culture filtrate | activity change (cytotoxicity), % at 5 µM;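 active = corrected activity change at or below -50% at 5 µM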
TROY signal inh: inhibitors of TROY-driven NF-kB signaling, primary screen, Q293 LMP1-TROYcd cells, NF-kB luciferase, uHTS | AID 1347056, 2019 | 360,000 tested, 0.98% active | Q293 LMP1-TROYcd NF-kB luciferase reporter, 4 h | inhibition, % at 10 µM;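 active = compounds whose plate-normalised and pattern-corrected inhibition of the luciferase reporter signal at the single screening dose is 50% or more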
* hit, by the source's call. Shown are actives, neighbours in structure and some others; about 4% of the full set was active somewhere.

For O=C(O)c1ccc(/C=N/NC(=O)c2cc(-c3cccs3)nc3ccccc23)cc1 the results were HIF-2a block -14, TWEAK-Fn14 inh -6, Peg3 promoter 65*, CF NFkB inh 2, KKLEB cytotox -8 and TROY signal inh -9.
Cc1nn(-c2ccccc2)c(Cl)c1/C=N/NC(=O)CNC(=O)c1ccccc1Cl was read as HIF-2a block -46, TWEAK-Fn14 inh -104, Peg3 promoter 5, CF NFkB inh -54, KKLEB cytotox 16 and TROY signal inh -28.
For CS(=O)(=O)c1ccccc1-c1nnc(NC(=O)c2ccc(S(=O)(=O)N3CCCC3)cc2)o1 the results were HIF-2a block 18, TWEAK-Fn14 inh 4, Peg3 promoter 12, CF NFkB inh 4, KKLEB cytotox 2 and TROY signal inh 70*.
C/C(=N\NC(=O)c1cccc2ccccc12)c1ccccn1 was read as HIF-2a block -58, TWEAK-Fn14 inh 101*, Peg3 promoter -16, CF NFkB inh -32, KKLEB cytotox 4 and TROY signal inh 21.
Screening CCOC(=O)N1CCN(C(=O)c2ccc3[nH]c(C)c(C)c3c2)CC1 returned HIF-2a block -5, TWEAK-Fn14 inh -6, Peg3 promoter 14, CF NFkB inh -8, KKLEB cytotox -31 and TROY signal inh 7.
For N#Cc1c(-c2cccs2)nc(SCc2ccc(Cl)cc2)[nH]c1=O the results were HIF-2a block 14, TWEAK-Fn14 inh 14, Peg3 promoter 25, CF NFkB inh 9, KKLEB cytotox -1 and TROY signal inh 74*.
CCn1c(Oc2ccccc2)nc2c1c(=O)n(C)c(=O)n2C was read as HIF-2a block 26, TWEAK-Fn14 inh 33, Peg3 promoter 10, CF NFkB inh 33, KKLEB cytotox -3 and TROY signal inh 10.
For CN1CCN(CCNC(=O)Nc2ccc(Cl)cc2)CC1 the results were HIF-2a block -16, TWEAK-Fn14 inh 15, Peg3 promoter -3, CF NFkB inh -22, KKLEB cytotox -10 and TROY signal inh -23.
`Fc1c(F)c(F)c(NC2=NCCCCC2)c(F)c1F` gave HIF-2a block 2, TWEAK-Fn14 inh -16, Peg3 promoter 4, CF NFkB inh -3, KKLEB cytotox 5 and TROY signal inh -1.
`Cn1c(=Nc2ccc(N3CCOCC3)cc2)ccc2ccccc21` gave HIF-2a block 7, TWEAK-Fn14 inh 72*, Peg3 promoter 8, CF NFkB inh -9 and KKLEB cytotox 17.
`CCC(c1nnnn1-c1c(C)cccc1C)N1CCCN(Cc2ccc(F)cc2)CC1` (configuration not stated) gave HIF-2a block -9, TWEAK-Fn14 inh -1 and TROY signal inh -4.
Screening CCCCCN(C(=O)CCC(=O)OCc1ccc(C(C)C)cc1)c1c(N)n(CCCC)c(=O)[nH]c1=O returned HIF-2a block -5, TWEAK-Fn14 inh 10, Peg3 promoter 11, CF NFkB inh 54*, KKLEB cytotox -54* and TROY signal inh -22.
For CCOc1cc(/C=C2\C(=O)N(c3nc(-c4ccc(Br)cc4)cs3)N=C2c2ccccc2)ccc1O the results were HIF-2a block 15, TWEAK-Fn14 inh -7, Peg3 promoter 51*, CF NFkB inh -2, KKLEB cytotox 14 and TROY signal inh 3.
N#Cc1c(-c2ccccc2)c(C#N)c2nc3ccccc3n2c1N was read as HIF-2a block 6, TWEAK-Fn14 inh 6, Peg3 promoter 33, CF NFkB inh 4, KKLEB cytotox 6 and TROY signal inh -13.
Cc1ccc(C(=O)Oc2ccc(-c3nccc(-c4ccccn4)n3)cc2)cc1 was read as HIF-2a block -192, TWEAK-Fn14 inh -28, Peg3 promoter -210, CF NFkB inh -4, KKLEB cytotox 5 and TROY signal inh -17.
Fc1ccc(-c2nnc(-c3ccc(Cl)cc3Cl)o2)cc1 was read as HIF-2a block -118, TWEAK-Fn14 inh 56*, Peg3 promoter -109, CF NFkB inh -52, KKLEB cytotox -55* and TROY signal inh -20.
`Cc1ccc2c(=O)n3c(nc2c1)C(Cc1ccccc1)NC(=O)c1cc2ccccc2cc1-3` (configuration not stated) gave HIF-2a block 12, TWEAK-Fn14 inh 18, Peg3 promoter 25, CF NFkB inh 1, KKLEB cytotox -12 and TROY signal inh 4.
For COc1cc([N+](=O)[O-])ccc1N/C=C/C(=O)c1cccs1 the results were HIF-2a block -211, TWEAK-Fn14 inh 42, Peg3 promoter -81, CF NFkB inh -50, KKLEB cytotox -58* and TROY signal inh 16.
O=[N+]([O-])c1ccc(Cl)cc1C=NNc1ccccn1 was read as HIF-2a block -9, TWEAK-Fn14 inh 0, Peg3 promoter -7, CF NFkB inh -25, KKLEB cytotox 3 and TROY signal inh -6.
`Cc1cccn2cc(-c3ccc(NC(=O)Cc4ccccc4)cc3)nc12` gave HIF-2a block -33, TWEAK-Fn14 inh -24, Peg3 promoter 6, CF NFkB inh -21, KKLEB cytotox 12 and TROY signal inh 89*.
`CCOC(=O)Nc1sc2nc(C)cc(C)c2c1-n1cccc1` gave HIF-2a block 15, TWEAK-Fn14 inh 16, Peg3 promoter 21, CF NFkB inh 7, KKLEB cytotox -14 and TROY signal inh 2.
For Cc1cc(C2=NNC(=NCCc3ccccc3)SC2)c(C)n1-c1c(C)n(C)n(-c2ccccc2)c1=O the results were HIF-2a block 0, TWEAK-Fn14 inh 57*, Peg3 promoter 17, CF NFkB inh -1, KKLEB cytotox 1 and TROY signal inh -2.
Screening CCn1c2ccccc2c2cc(/C=N/NC(=O)c3ccncc3)ccc21 returned HIF-2a block 11, TWEAK-Fn14 inh 18, Peg3 promoter 62*, CF NFkB inh -10, KKLEB cytotox -24 and TROY signal inh 39.
`COc1cc(C(=O)ON=C2C3CC4CC(C3)CC2C4)cc(OC)c1OC` gave HIF-2a block -6, TWEAK-Fn14 inh -24, Peg3 promoter 76*, CF NFkB inh 4, KKLEB cytotox 4 and TROY signal inh 1.
`CCN(CC)Cc1ccc(NC(=O)c2sc3cc(Cl)ccc3c2Cl)cc1` gave HIF-2a block -118, TWEAK-Fn14 inh -78, Peg3 promoter 105*, CF NFkB inh 2, KKLEB cytotox -3 and TROY signal inh -4.

Screening results: PubChem BioAssay, Sanford-Burnham Center for Chemical Genomics
